aSyn rescue = inhibitors of alpha-synuclein toxicity in yeast. Yeast expressing alpha-synuclein, growth rescue, BacTiter-Glo, 24 h. Potency, µM (series often up to 46.1 µM), hits mostly activators. hit rate 0.14% among 370,000. AID 652106; note: nearly all actives have a fitted effect of over 65% in size
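Screening used galactose-induced yeast with toxic alpha-synuclein levels, exposed to compound for 24 hr at 30 deg C. Cell growth, read with BacTiter-Glo luminescence, gave the measured signal.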
TDP-43 yeast inh = TDP-43 toxicity inhibition in yeast; TDP-43 expressing yeast growth rescue, BacTiter-Glo, 24 h; Potency, µM (doses to about 46.1 µM), actives largely listed as activators; hit rate 1.8% among 410,000; AID 652104; note: nearly all actives have a fitted effect of over 50% in size
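Yeast expressing TDP-43 (pregrown in raffinose, seeded at OD600=0.02 in galactose medium) exposed to compounds 24 hr at 30 deg C. Growth read by BacTiter-Glo luminescence; rescue of toxicity appears as increased signal.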
Mito fusion act = blocks mitochondrial division or promotes mitochondrial fusion; S. cerevisiae fusion-defective mutant growth rescue, CellTiterGlo 48 h; AID 485298; hit rate 0.23% among 320,000; Potency, µM (titrated, usually from 46.1 µM), hits mostly activators; note: nearly all actives have a fitted effect of over 45% in size
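Compounds are tested for their ability to restore growth of mitochondrial fusion-defective yeast strains at non-permissive 37C in YPEG medium over 48 hours. Viability is quantified by luciferase luminescence.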
Abeta rescue = A-beta toxicity reversal in yeast. Potency, µM (highest dose often 46.1 µM), actives largely listed as activators. yeast expressing A-beta42, growth rescue, OD600, 48 h; response scale: 0% DMSO, 100% iron-clioquinol control. hit rate 0.063% among 410,000; note: nearly all actives have a fitted effect of over 55% in size
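Yeast growth medium received pinned compounds, then yeast cells expressing toxic A-beta were added; plates incubated at 30 C for 48 hr. Growth read as absorbance at 600 nm, normalized to DMSO and equimolar FeCl3 plus clioquinol controls.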
FUS suppressor = suppressors of FUS proteinopathy in yeast; S. cerevisiae FUS-expressing, growth rescue, OD600, 24 h; Potency, µM (doses to about 76.6 µM), hits mostly activators; AID 1347120; hit rate 0.24% among 390,000; note: nearly all actives have a fitted effect of over 55% in size
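Yeast FUS proteinopathy model; galactose-induced FUS (2%), starting OD 0.005. Cpds in dilution series, 24hr, 30C, 99% humidity. Abs 600 nm growth. Pos ctrl CP55940 (top 92uM final); neg ctrl DMSO.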
Numbers stand for hits; . = inactive; ? = inconclusive; / = no result given; ! = not active in a repeat; [ ] = another dose, or the depositor's remark. Most compounds without a hit are left out; they make up all but 2.2% or so of the library. Calls come from the whole dose curve; as a rule, active = well fitted curve in the direction sought with a large enough effect; inconclusive = small, poorly fitted or top-dose-only effect, or another doubt; inactive = no such curve, though single readings can be large; an effect the other way counts as inactive or inconclusive.

SMILES | aSyn rescue | TDP-43 yeast inh | Mito fusion act | Abeta rescue | FUS suppressor
Cc1nn(-c2ccccc2)c(C)c1/C=C/C(=O)OCC(=O)Nc1ccc(C(N)=O)cc1 | . | . | . | . | .
CN(C(=O)Cc1c(C(=O)O)n(C)c2ccccc12)c1ccc(Cl)cc1 | . | . | . | . | .
C/C(=N\NC(=O)c1cc(-c2cccs2)nc2ccccc12)c1ccccn1 | 14µM | 22µM | . | 13µM | .
Cc1ccc(C2=NC(C)(C)N=C2SCC(=O)Nc2ccc(Cl)cc2)cc1 | . | 35.5µM | . | . | .
CC(=C/c1ccc(C(C)C)cc1)/C=N/NC(=O)CSc1ccccn1 | . | . | . | . | .
Cc1cc(Nc2ccccc2)n(-c2ccc(Br)cc2)n1 | . | ? | . | . | .
CC(C)c1nc2sc3c(=O)[nH]c(=S)[nH]c3c2c2c1CCC2 | / | / | 13µM | / | /
Cn1ncc2c(Nc3ccc4ccccc4c3)ncnc21 | . | 10µM | . | . | .
O=C(CSc1ncc(-c2ccccc2)[nH]1)Nc1ccc(Cl)cc1 | / | 22.4µM | / | . | .
CCS(=O)(=O)NCCc1csc2nc(-c3ccc(OC)cc3)nn12 | / | . | / | . | .
CCOC(=O)Cc1ccc(NC(=O)Nc2ccccc2OCc2cc(=O)n3ccccc3n2)cc1 | / | . | / | . | .
Cc1cc(NC(=O)c2ccc(Cl)cc2Cl)n(-c2ccccc2)n1 | . | 20µM | / | . | .
Cc1c(C(=O)OC2CCCC2C)[nH]c2c1C(=O)CCC2 (stereo not drawn) | . | 20µM | . | . | .
O=C(Nc1ccc(F)cc1)OCc1cn(Cc2ccc(F)cc2F)nn1 | / | / | / | / | .
O=C(NCCN1CCC(Cc2ccccc2)CC1)C1CCCN(S(=O)(=O)c2ccc([N+](=O)[O-])cc2)C1 (stereo not drawn) | / | / | / | / | .
Cc1cc(C)c(S(=O)(=O)NCCc2ccccc2)c(C)c1 | 20µM | . | ? | . | .
Cc1[nH]nc2ncc(C(=O)c3ccccc3O)cc12 | . | . | . | . | 13µM
COc1ccc(Nc2ncnc3sc4c(c23)CCCC4)cc1 | . | 20µM | / | . | .
O=S1(=O)c2c(cccc2N2CCC[C@H]2CO)OCCCN1C1CC1 | / | / | / | / | .
c1ccc(Nc2nc(-c3cccnc3)cs2)nc1 | . | . | . | . | .
Cc1ccc(S(=O)(=O)NC(=O)c2cc(C)n(-c3ccc(N(C)C)cc3)c2C)cc1 | . | 35µM | . | . | ?
CCOc1ccccc1NS(=O)(=O)c1c(C(=O)OC)sc2cccc(F)c12 | / | . | / | . | .
COCCNC(=O)c1cc(-c2ccccc2)nn1CC1CC(c2cccc([N+](=O)[O-])c2)=NO1 (stereo not drawn) | . | . | / | . | .
O=C(NCCc1csc2nc(-c3cccc(F)c3)nn12)c1ccc(Br)o1 | / | 35.5µM | / | . | .
CCc1ccc(Nc2ccc(C(=O)O)cc2[N+](=O)[O-])cc1 | . | ? | 20µM | . | .
SMILES | aSyn rescue | TDP-43 yeast inh | Mito fusion act | Abeta rescue | FUS suppressor
COc1cccc(C(O)c2nc(-c3cccc(F)c3)cs2)c1 (stereo not drawn) | . | 22µM | / | . | .
Fc1ccc(-c2csc(Nc3ccccn3)n2)cc1 | . | 11.2µM | . | . | .
COc1ccc(CNC(=O)C2=C(C)C(=O)OC23CCC(C)CC3)cc1 (stereo not drawn) | . | 16µM | . | . | .
O=C(NNC(=O)c1ccc(Cl)cc1Cl)c1csc(-c2cccnc2)n1 | . | . | . | . | .
COC(=O)C1CN(C2CCCC2)CCS(=O)(=O)N1Cc1ccc(Cl)cc1 (stereo not drawn) | / | / | / | / | .
CCCCC1(C)NC(=O)c2c(C)sc(C(=O)OCC)c2N1 (stereo not drawn) | . | 20µM | . | . | .
COC(=O)C[C@@H]1CC[C@@H]2[C@H](COc3ccc(NC(=O)c4ccc(F)c(F)c4)cc3C(=O)N2C)O1 | / | / | / | / | .
CC(C)(C)NC(=O)C(c1cccs1)N(CC1CCCO1)C(=O)Cn1nnc(-c2cccs2)n1 (stereo not drawn) | . | . | 7.1µM | . | .
O=C(OCCNc1nc(-c2ccccc2)nc2ccccc12)c1cccnc1 | . | . | . | . | .
CC(=O)Oc1ccc(-c2csc(Nc3cccc(C)n3)n2)cc1 | . | . | . | . | .
COc1ccc(C(O)c2nc(-c3ccc(F)c(Cl)c3)cs2)cc1 (stereo not drawn) | 13µM | 11µM | / | ? | .
Nc1nc2[nH]cc(CCc3ccc(C(=O)N[C@@H](CCC(=O)O)C(=O)O)cc3)c2c(=O)[nH]1 | . | / | / | / | /
Cc1nn2c(=O)cc(COC(=O)c3c(F)cccc3Cl)nc2s1 | . | 35µM | . | . | .
O=C(Nc1nc(-c2ccc(Br)cc2)ns1)c1ccccc1F | / | . | / | . | .
Cc1cccc(OCC(=O)NCc2ccc3c(c2)CCN3C(=O)c2ccccc2)c1 | / | 25µM | / | . | ?
c1ccc(CNC2CCC23CCC(c2ccccc2)CC3)cc1 (stereo not drawn) | / | / | / | / | .
O=C(NCCc1csc(-c2ccc(Cl)cc2)n1)c1ccco1 | . | 16µM! | . | . | .
CC(=O)Nc1ccc(NCN2C(=O)[C@@H]3[C@H]4CC[C@H](C4)[C@@H]3C2=O)cc1 | . | 6.3µM | . | . | /
C=CCN1[C@H](CC(C)C)COc2cccc(N3CCSCC3)c2S1(=O)=O | / | / | / | / | .
CN(Cc1ccccc1)c1c([N+](=O)[O-])c(=O)n(C)c2ccccc12 | ? | 16µM | . | . | ?
O=C(O)CCc1ccc(-c2ccc(Br)cc2)o1 | . | 3.16µM | . | . | .
COc1cccc(NC=C2C(=O)OC(C)(C)OC2=O)c1 | . | ? | . | . | .
CCCCn1c(N)c(N(CC(C)C)C(=O)C2=NN(c3ccccc3)C(=O)CC2)c(=O)[nH]c1=O | . | . | . | . | /
COc1ccc(C)cc1NC(=O)CSc1nnc(-c2ccco2)n1N | . | . | . | . | .
CCOc1ccc(-c2nc(CSCC(=O)N3CCN(c4cccc(C(F)(F)F)c4)CC3)c(C)o2)cc1 | / | . | . | . | 22µM
SMILES | aSyn rescue | TDP-43 yeast inh | Mito fusion act | Abeta rescue | FUS suppressor
COc1ccc(C)cc1S(=O)(=O)Nc1ccc(F)c(Cl)c1 | . | 18µM | ? | . | .
CC(=O)/C=C1\OCc2cc(OCc3ccccc3)ccc21 | . | 10µM | / | . | .
Clc1ccc(-c2csc(N/N=C/c3ccco3)n2)cc1 | . | 6.31µM | . | . | .
Cc1ccc2cc3cc(C(=O)N4CCN(c5ccccc5)CC4)sc3nc2c1 | / | . | / | . | .
CCOC(=O)c1c(-c2cccc([N+](=O)[O-])c2)csc1NC(=O)C1CC1 | . | . | . | . | .
O=S(=O)(/C=C/c1ccccc1)NCc1ccccc1Cl | . | 11µM | . | . | .
S=C(NCc1ccc2[nH]c3c(c2c1)CCCC3)Nc1ccccc1 | ? | 18µM | ? | ? | .
CC(C)C(NC(=O)[C@H](Cc1ccc(O)cc1)NC(=O)OC(C)(C)C)P(=O)(O)OC(Cc1ccccc1)C(=O)O (stereo partly drawn) | / | / | / | / | .
O=C(NCc1ccccc1C(F)(F)F)C1CC(c2ccccc2[N+](=O)[O-])=NO1 (stereo not drawn) | . | 12.6µM | . | . | .
